High-throughput results as filed in PubChem.
An excerpt weighted towards active compounds, which were near 2.1% of everything screened.
Abeta rescue = A-beta toxicity reversal in yeast; yeast expressing A-beta42, growth rescue, OD600, 48 h; response scale: 0% DMSO, 100% iron-clioquinol control; Potency, µM (doses to about 46.1 µM), hits mostly activators; 410,000 compounds, 0.063% hits; AID 1347071; further: nearly all actives have a fitted effect of over 55% in size
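Growth rescue measured by 600 nm absorbance after 48 h yeast culture at 30 C with compound. Values normalized between DMSO and an equimolar ferric chloride plus clioquinol control.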
FUS suppressor = rescues growth of FUS-expressing yeast; S. cerevisiae FUS-expressing, growth rescue, OD600, 24 h; 390,000 compounds, 0.24% hits; Potency, µM (series often up to 76.6 µM), usual class: activators; further: nearly all actives have a fitted effect of over 55% in size
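Quantitative HTS measuring growth restoration of FUS-toxic yeast. Galactose-induced cells (OD 0.005) were exposed 24hr at 30C to compounds at several concentrations, then absorbance at 600 nm was recorded.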
TDP-43 yeast inh = TDP-43 toxicity inhibition in yeast. TDP-43 expressing yeast growth rescue, BacTiter-Glo, 24 h. Potency, µM (doses to about 46.1 µM), hits mostly activators. 410,000 compounds, 1.8% hits. AID 652104; further: nearly all actives have a fitted effect of over 50% in size
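Growth rescue of TDP-43-toxic yeast measured as ATP luminescence (BacTiter-Glo). Cells grown to mid-log in raffinose, induced in galactose at OD600=0.02, exposed to compound 24 hr at 30 deg C.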
aSyn yeast inh = inhibitors of alpha-synuclein toxicity in yeast | Yeast expressing alpha-synuclein, growth rescue, BacTiter-Glo, 24 h | Potency, µM (titrated, usually from 46.1 µM), actives largely listed as activators | 370,000 compounds, 0.14% hits | AID 652106; further: nearly all actives have a fitted effect of over 65% in size
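Rescue of yeast growth: cells expressing toxic alpha-synuclein, induced in galactose at OD600 0.02, incubated with compound 24 h at 30 C. ATP luminescence quantified growth; inhibitors of toxicity appear as activators.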
A number is an active result; – = inactive; ? = inconclusive; · = no result shown; [ ] = remark or other dose. The call rests on the fitted dose curve; in most records, active means well fitted curve in the direction sought with a large enough effect; inconclusive means small, poorly fitted or top-dose-only effect, or another doubt; inactive means no such curve, though single readings can be large; an effect the other way counts as inactive or inconclusive.

SMILES | Abeta rescue | FUS suppressor | TDP-43 yeast inh | aSyn yeast inh
CCc1ccccc1NC(=O)C1C(c2ccccc2)C1(Cl)Cl (stereo unspecified) | – | – | – | –
CC(C)CC(=O)Nc1ccc(OCC(=O)O)cc1 | – | – | – | –
COc1ccc(OC)c(NC(=O)Nc2ccc(O)c3ccccc23)c1 | – | 28.2µM | – | –
CCc1ccc(CNCc2ccc(OCC(O)CN(C)Cc3ccccc3)cc2)nc1 (stereo unspecified) | – | – | – | –
COc1ccc2oc(C(=O)N3CCCc4ccccc43)c(C)c2c1 | – | – | 16µM | –
Cn1ccc2c(-c3ccc4[nH]ccc4c3)cc3c(c21)C1CCC3O1 (stereo unspecified) | – | – | 15.8µM | –
CCCc1cc(-c2n[nH]c(=S)n2CC)cs1 | – | – | 35µM | –
C[C@@H]1CN([C@H](C)CO)C(=O)CCCn2nncc2CO[C@@H]1CN(C)C(=O)Cc1ccccc1 | – | – | – | –
COc1ccc(OC(F)(F)F)cc1CC1(C)C(=O)Nc2ccc(S(=O)(=O)NC3CCCCC3)cc21 (stereo unspecified) | – | 32µM | – | –
Nc1n[nH]c(N)c1N=Nc1ccc(Cl)cc1 | – | · | – | –
O=C(c1cn(-c2ccc(Cl)c(Cl)c2)nn1)C1CC1 | – | – | 8.9µM | –
CCCc1cc(=O)oc2cc3oc(C)c(C)c3cc12 | – | · | – | –
COc1ccc(C(C)(NC(C)=O)c2nc(-c3cccc(C(F)(F)F)c3)cs2)cc1 (stereo unspecified) | – | ? | 35µM | –
Cc1noc(C)c1NC(=O)N(C)C[C@@H]1OCc2ccccc2-c2c(n(C)c3ccccc23)C(=O)N([C@H](C)CO)C[C@H]1C | – | – | – | –
O=C(Nc1ccc2c(c1)OCCO2)C(c1cc2ccccc2o1)N1CCC(Cc2ccccc2)CC1 (stereo unspecified) | – | 15.8µM | – | –
COc1ccc(Nc2nc3cc(-c4sccc4C)sc3c(=O)n2C)cc1OC | – | ? | 35µM | –
CCCn1nc(C(=O)OCn2nnc3ccccc3c2=O)c2ccccc2c1=O | – | – | – | –
Cc1ccc(Cc2c(-c3cccc(Cl)c3)nc3ccc(Br)cn23)cc1 | – | ? | ? | –
CCOc1ccc(CN(C(=O)c2cc(=O)c3cc(Cl)ccc3o2)C2CCS(=O)(=O)C2)cc1 (stereo unspecified) | – | 32µM | – | ·
O=C(O)c1ccccc1-n1c2ccccc2c2ccccc21 | – | – | 20µM | ?
O=C(Nc1cccs1)Nc1ccc(Br)cc1F | – | – | 14.1µM | –
CCOC(=O)N1CCN(C(=O)COc2ccc(S(=O)(=O)NCc3ccccc3)cc2)CC1 | – | ? | – | ·
CS(=O)(=O)N1CCC(C(=O)NCC2COc3ccccc3O2)CC1 (stereo unspecified) | · | – | · | ·
CC1=NNC(=O)C1CC(=O)N/N=C/C(Br)=C/c1ccccc1 (stereo unspecified) | – | – | 14µM | –
COc1cc(C(=O)OCC(=O)c2cc(C)n(CC3CCCO3)c2C)ccc1OCC(=O)N1CCOCC1 (stereo unspecified) | – | – | – | –
SMILES | Abeta rescue | FUS suppressor | TDP-43 yeast inh | aSyn yeast inh
CNc1nnc(C(F)(F)F)s1 | – | – | – | –
CCCN1CCC(=O)N([C@H](COc2ccccc2)Cc2ccccc2)CC1 | – | – | – | –
CC(=O)C(Sc1ncnc2sc3c(c12)CCCC3)C(C)=O | ? | – | 18µM | ?
CCC(C)Nc1nc(N)c([N+](=O)[O-])c(NCc2ccccc2)n1 (stereo unspecified) | – | – | 18µM | –
Cc1ccc(-n2ncc(C(=O)NCc3cccs3)c2C2CCN(C(=O)OC(C)(C)C)CC2)cc1C | – | 20µM | – | ·
COC(=O)[C@]12CCCCC=C1N(Cc1ccc(Cl)cc1Cl)C(=O)[C@H](CC(=O)N1CCCCC1)C2 | – | ? | ? | –
COc1ccc(NC(=S)NC(=O)Cc2ccccc2)cc1 | ? | – | ? | –
O=S(=O)(NCCSCc1c(Cl)cccc1Cl)c1ccc2c(c1)OCCO2 | – | – | 35µM | –
Cc1cccc(Cn2nnc3c(=O)[nH]c(C4CCCN(C(=O)c5ccc(C(C)(C)C)cc5)C4)nc32)c1 (stereo unspecified) | – | 22µM | – | ·
CCN(Cc1ccccc1)C(=O)C1CCN(S(=O)(=O)c2c(C)noc2/C=C/c2ccc(C)cc2)CC1 | – | – | – | ·
CCOC(=O)c1ccc(N2C(=O)c3[nH]nc(-c4ccc(OC)cc4)c3C2c2ccc(C)cc2)cc1 (stereo unspecified) | – | ? | – | ·
C#CCOCCOCCOCCNc1nc(N2CCN(C(=O)CCCCCCCCCCNC(=O)[C@H](CCCCN)n3cc(C)nn3)CC2)nc(N2CCN(C(=O)CCCCCCCCCCNC(=O)[C@H](CCCN=C(N)N)n3cc(C[C@@H](C)CC)nn3)CC2)n1 | – | ? | ? | –
Cc1ccc(C23CC4CC(CC(NC(=O)NC(C)(C)CO)(C4)C2)C3)cc1 | – | – | 22µM | ·
COC(=O)[C@@]12C[C@@H](CC(=O)NCCCN3CCCC3=O)C(=O)N(Cc3ccccc3)C1=CCC(C)(C)C2 | – | – | ? | –
O=C(N/N=C\c1ccc([N+](=O)[O-])o1)C1COc2ccccc2O1 (stereo unspecified) | – | – | ? | –
c1ccc(C[n+]2csc3ccccc32)cc1 | – | – | ? | –
C/C(=N/OC(=O)c1ccccc1Br)c1ccc(C)cc1 | – | – | 14µM | –
COc1ccc(Nc2nnc(SCC(=O)/C=C3/N(C)c4ccccc4C3(C)C)s2)cc1 | – | · | 11µM | –
COc1cc(C(=O)Nc2ccc(Cl)c(C(F)(F)F)c2)cc(OC)c1OC | – | – | 18µM | ?
COc1ccc(CN2C(=O)NC3(CCCc4ccccc43)C2=O)cc1F (stereo unspecified) | – | – | 11µM | –
Cc1cc(Cl)c(S(=O)(=O)NCc2cccnc2)cc1OCC(=O)NC1CCCCC1 | – | – | – | ·
Clc1nc(Cl)nc(NCCC2=CCCCC2)n1 | – | – | 10µM | –
Oc1cccc(Nc2ccccc2)c1 | – | – | 12.6µM | –
COc1ccc(CNC(=O)C(c2ccc(C)cc2)N(Cc2cccs2)C(=O)c2ccc3c(c2)OCCO3)cc1 (stereo unspecified) | – | 5µM | – | –
Cc1ccc(N(C)C(=O)c2sc3nc4n(c(=O)c3c2C)CCCC4)cc1C | – | – | 15.8µM | ·
COC(=O)CNC(=O)COC(=O)/C=C/c1ccc2ccccc2n1 | – | – | – | –
